Shown are actives, neighbours in structure and some others; about 4.3% of the full set was active somewhere.
GLP1R inv ag: qHTS of GLP-1 Receptor Inverse Agonists (Inhibition Mode) | Glucagon-like peptide 1 receptor (Homo sapiens), P43220 | HEK293 GLP-1R CRE-luciferase, luminescence, 24 h; GLP-1R form is constitutively active | Potency, µM (series often up to 38.3 µM), for the others: top-dose activity change, negative = inhibition, hits mostly inhibitors | 410,000 compounds, 1.6% hits; also: potency is read from the fitted curve at half-maximal effect; % is scaled to controls: 0 for no effect and ±100 for the full control effect; nearly all actives have a fitted effect of over 55% in size
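Stable HEK293 clone (constitutively active GLP-1R + cAMP-response luciferase); 200 cells/uL plated, 12 h pre-culture, compound 24 hr, 37 deg C/5% CO2; detection reagent 12 min RT; luminescence.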
DRD3 antagonist: qHTS of D3 Dopamine Receptor Antagonist: qHTS; AID 652054, 2013; D3R cells, DiscoveRx beta-arrestin luminescence, antagonist mode; hits give low values; max response, negative = inhibition, %; 360,000 compounds, 2.5% hits; D(3) dopamine receptor (Homo sapiens), P35462; in the data active = max response below about -50%; inconclusive = no clear call, values can overlap the other calls; also: % is scaled to controls: 0 for no effect and ±100 for the full control effect
Target sequence (P35462 whole entry, looked up): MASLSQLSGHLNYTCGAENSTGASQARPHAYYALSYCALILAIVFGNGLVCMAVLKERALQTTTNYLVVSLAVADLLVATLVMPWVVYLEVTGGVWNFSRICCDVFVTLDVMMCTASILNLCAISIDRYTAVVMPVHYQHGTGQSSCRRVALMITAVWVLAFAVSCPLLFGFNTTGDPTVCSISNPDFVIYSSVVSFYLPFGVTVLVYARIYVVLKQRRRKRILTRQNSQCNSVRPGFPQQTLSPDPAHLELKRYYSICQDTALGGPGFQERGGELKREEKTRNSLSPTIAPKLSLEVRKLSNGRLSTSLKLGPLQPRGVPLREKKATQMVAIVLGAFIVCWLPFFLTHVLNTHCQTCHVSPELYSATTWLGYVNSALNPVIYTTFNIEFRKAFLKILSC
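Cells expressing the human receptor were seeded at 1500 cells/well, incubated overnight at 37 degrees C in 5% CO2, then exposed to library compounds with dopamine controls for 90 minutes at 37 degrees C before luminescent detection.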
GLP-1R agonist: qHTS of GLP-1 Receptor Agonists | Glucagon-like peptide 1 receptor (Homo sapiens), P43220 | HEK293 GLP-1R CRE-luciferase, luminescence, 4-6 h; cells express a hypersensitive GLP-1R form | Potency, µM (titrated, usually from 45.6 µM), for inactives: at the top dose activation, hits mostly activators | 380,000 compounds, 0.007% hits | AID 624172, 2012; also: potency is read from the fitted curve at half-maximal effect; % of control where 0% means no effect
D3 ag: qHTS of D3 Dopamine Receptor Agonist: qHTS; D(3) dopamine receptor (Homo sapiens), P35462; D3R DiscoveRx beta-arrestin cells, luminescence, 90 min; max activation, %; 410,000 compounds, 0.58% hits; AID 652048, 2013; in the data active = max activation above about 30%; also: 0% is about no effect
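Agonist-mode cell screen: cells plated at 1500/well and incubated overnight at 37 °C, then exposed to library compounds for 90 min at 37 °C. Detection reagent was added for 30–60 min at room temperature, and luminescence was read.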
An asterisk follows results filed as active; ? = inconclusive; . = no result shown; [ ] = remark or other dose. Unless noted, calls follow the shape of the dose curve; as a rule, active = well fitted curve in the direction sought with a large enough effect; inconclusive = small, poorly fitted or top-dose-only effect, or another doubt; inactive = no such curve, though single readings can be large; an effect the other way counts as inactive or inconclusive.

SMILES	GLP1R inv ag	DRD3 antagonist	GLP-1R agonist	D3 ag
CC1CCC(NC(=O)CN2CCC(n3nnc4cc(F)ccc43)CC2)CC1 (configuration not stated)	-16.4%	-67.1*	12.8%	0.3
COc1ccccc1CCn1cnc(C)c1CC(C)C	?	-77.9*	-1.4%	-18.0
CCOC(=O)c1cccc(NC(=O)c2cc3cc4ccc(C)cc4nc3o2)c1	7.9%	.	-0.7%	-1.8
CCCCCOc1ccc(CSCCNC(=S)Nc2ccccc2)cc1	?	-9.7	-3.6%	-5.1
Cc1ccc(OCC(O)CN2CCC(Cc3ccccc3)CC2)c(C)c1 (configuration not stated)	?	-56.5*	-6.5%	-8.3
O=C(Nc1ccccc1-c1ccccc1)NC1CC2CCCC(C1)N2Cc1ccc(F)cc1 (configuration not stated)	?	-101.4*	-4.1%	-8.3
CCCCNC(=O)C[C@@H]1C[C@@]2(C(=O)OCC)CCCC=C2N(CCc2ccc(OC)c(OC)c2)C1=O	0.9%	-16.9	.	2.9
Cc1ccc(NC(=O)c2ccc(OCC3CCCO3)cc2)nc1 (configuration not stated)	?	-16.0	-16.9%	-10.7
CCCn1c(NC(=O)c2ccc(C)cc2)nc2ccccc21	?	-22.2	-8.2%	-12.1
NS(=O)(=O)c1ccc(CNC(=S)Nc2ccc(F)c(Cl)c2)cc1	?	-14.5	6.9%	8.2
CCN1C(=O)[C@H]2[C@@H](c3ccc(C)cc3)N3C(=O)N(c4ccccc4)C(=O)[C@@]3(Cc3ccccc3)[C@H]2C1=O	21.3%	2.4	2.9%	-6.8
CCCCCCN1CCN(C2CN(C3CCCCC3)S(=O)(=O)C2)CC1 (configuration not stated)	-36.5%	-116.7*	14.4%	-13.6
COCCNC(=O)C1CCN(S(=O)(=O)c2ccc3c(c2)CCCN3C(C)=O)CC1	4.5%	.	.	3.1
CCOC(=O)C(Cc1ccccc1)C(=O)NCc1cccnc1 (configuration not stated)	5.4%	12.2	-1.3%	0.8
O=C(Cn1c(=O)nc(-c2ccccc2)c2ccccc21)NCc1ccccc1Cl	16.1%	.	.	9.9
Cc1ccc(S(=O)(=O)N2CCCCC2)cc1NC(=O)CNCc1ccco1	-14.3%	0.9	1.5%	38.3*
COc1ccc(C(CNC(=O)c2ccc(S(=O)(=O)N(C)C)cc2)N2CCCC2)cc1 (configuration not stated)	-13.7%[0.307 µM]	-7.7	2.7%	-12.4
CCCc1nc2ccccc2n1CCc1ccccc1	10µM*	3.4	10.1%	0.0
O=C(c1cnn2c(C(F)F)cc(-c3ccccc3)nc12)N1CCN(Cc2ccc3c(c2)OCO3)CC1	?	-74.5*	24.7%	-12.5
CCOC(=O)c1c(S(=O)(=O)NCCc2cccs2)c(C)n(C)c1C	-14.1%	-21.4	8.5%	-3.5
Cc1cccc(-n2c(N)cc(=O)nc2SCC(=O)Nc2ccc(F)cc2)c1C	2.6%	.	.	2.4
Cc1ccc(S(=O)(=O)N2CCOCC2)cc1NC(=O)COC(=O)CNC(=O)c1ccc(Oc2ccccc2)cc1	16.8%	8.8	3.4%	3.1
CC(C)Oc1cc(F)ccc1-c1cc(C(=O)Nc2ccccc2)[nH]n1	11.2µM*	-5.9	28.5%	0.8
CCN(CC)C(=O)c1cc(-c2ccc(Cl)cc2)on1	0.6%	.	.	-0.9
C=CCC1(CC=C)CCCN1C(=O)c1cc(COc2ccc(F)c(F)c2)on1	2.82µM*	-9.7	4.0%	-5.5
SMILES	GLP1R inv ag	DRD3 antagonist	GLP-1R agonist	D3 ag
Cc1ccc(NC(=O)C(C)N2CCc3ccccc3C2)cc1 (configuration not stated)	?	-76.1*	4.5%	-23.4
CN(Cc1ccccc1)C(=O)c1ccc(NC(=O)Cc2ccc(NC(=O)C3CCN(C(=O)CCc4ccccc4)CC3)cc2)cc1	-31.0%	?	-3.4%	-6.9
Cc1cc(NCCCN2CCOCC2)n2nc(C)c(-c3ccccc3)c2n1	4.47µM*	0.0	25.8%	-4.1
O=C1CCCN1CCCNCC(=O)N1c2ccccc2Sc2ccccc21	-0.3%	-53.3*	1.6%	-3.1
CCc1ccc(NC(=O)CSc2nc3ccccc3nc2Cc2ccccc2OC)cc1	4.0%	.	.	-19.0
CCCCNCCOCCOc1ccc(C)cc1Br	?	-80.6*	11.2%	-15.5
CC(C)(C)OC(=O)NCCCCCNC(=O)c1nc[nH]c1C(=O)NCc1ccc(CNC(=O)OC(C)(C)C)cc1	10µM*	46.6	-8.2%	29.3
Cc1cc(N2CCN(C)CC2)nc2ccc(NC(=S)NCCCN3CCc4ccccc4C3)cc12	?	-84.1*	22.2%	-20.0

Screening results deposited in PubChem BioAssay by National Center for Advancing Translational Sciences (NCATS).
